Source: PubChem BioAssay (NCATS)
Records with an inconclusive call do not appear. Activity calls are given as the source filed them. Calls come from the whole dose curve; as a rule, active = well fitted inhibition curve with a large enough effect; inconclusive = small, poorly fitted or top-dose-only effect; inactive = flat fitted curve, though single readings scatter.

Experiment: P-glycoprotein substrates identified in KB-8-5-11 adenocarcinoma cell line, qHTS therapeutic library screen (AID 1346987); note: nearly all actives have a fitted effect of over 65% in size
Conditions: KB-8-5-11 (P-gp overexpressing) viability, CellTiter-Glo, 72 h; series mostly up to 44.5 µM; activity change, negative = cytotoxicity: at the top concentration
Summary of the method: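 In this qHTS, P-gp-rich KB-8-5-11 cells received library compounds across a concentration range. Viability was quantified by luminescence after 72 h at 37 degree C.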
% is set by controls: 0 for no effect and ±100 for the full control effect; potency is the fitted concentration of half-maximal effect.

| Structure (SMILES) | activity change, negative = cytotoxicity | Potency |
| --- | --- | --- |
| CCCNCCc1ccc(NS(=O)(=O)c2ccc(OC(F)(F)F)cc2)cc1 | -6.03% (inactive) |  |
| CCC(C)C(=O)O[C@H]1[C@H](O)[C@@]2(COC(C)=O)C(CC1(C)C)C1=CCC3[C@@]4(C)CC[C@H](O[C@@H]5O[C@H](C(=O)O)[C@@H](O)[C@H](O)[C@H]5O)[C@@](C)(CO)C4CC[C@@]3(C)[C@]1(C)C[C@@H]2O (stereo partly drawn) | -11.3% [at 9.29 µM] (inactive) |  |
| CCOC(=O)N1CCC(N2CCC[C@@H](NC(=O)c3ccccc3C)C2)CC1 | -6.31% (inactive) |  |
| C=C(C)[C@@H]1CC=C(COC(=O)NC(=O)c2ncn3c(=O)n(C)nnc23)CC1 | -21.9% (inactive) |  |
| C=C1C(=O)OC2C3=C(C)C(=O)CC3C(C)CC(O)C12 (stereo not drawn) | -0.957% (inactive) |  |
| CCCCCCCCC(=O)N[C@H](CN1CCCC1)[C@H](O)c1ccc2c(c1)OCCO2 |  | 16.4 µM (active) |
| COCCNCc1ccc(-c2cc3nccc(Oc4ccc(NC(=O)C5(C(=O)Nc6ccc(F)cc6)CC5)cc4F)c3s2)nc1 |  | 4.61 µM (active) |
| COc1ccccc1OCCNCC(O)CCOc1cccc2[nH]c3ccccc3c12 (stereo not drawn) |  | 18.4 µM (active) |
| O=C(Nc1ccccc1Cl)c1cnc2ccc(C3CCNCC3)cn12 | -14.1% (inactive) |  |
| CC(C)n1cnc2c(-c3cnc(N)nc3)nc(N3CCOCC3)nc21 |  | 0.709 µM (active) |
| COc1ccccc1N1CCN(CC(C(=O)NC(C)(C)C)c2ccccc2)CC1 (stereo not drawn) | -2.02% (inactive) |  |
| COC(=O)c1sccc1S(=O)(=O)Nc1ccc(Nc2ccccc2)cc1OC | -24.5% (inactive) |  |
| C/C=C(\C)C(=O)OC1C[C@@]2(COC(C)=O)O[C@H]2/C=C\[C@@]2(C)O[C@@H]2[C@H]2OC(=O)C(COC(C)=O)=C12 (stereo partly drawn) | -0.966% [at 17.3 µM] (inactive) |  |
